Assay outcomes from PubChem BioAssay.
TEAD-YAP block: TEAD-YAP interaction inhibition; HEK-TIYL cells, TEAD-Gal4/YAP UAS-luciferase luminescence; inhibition, % at 9.12 µM; hit rate 1.4% among 640,000; AID 1259422; in the data active = inhibition above about 32%
MITF primary: inhibitors of human MITF; O75030; AlphaScreen MITF homodimerization, bead proximity signal; inhibition, % at 2.6 µM; hit rate 0.91% among 650,000; in the data active = inhibition above about 50%
FBW7 act: human FBW7 E3 ligase activation, primary screen; Q969H0; AlphaScreen FBW7–phospho-cyclin E peptide binding, activator screen; normalized activity (activation), % at 26.1 µM; hit rate 0.13% among 650,000; AID 1259310; in the data active = normalized activity above about 1.9%;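 note: purified mutant Fbw7 with reduced substrate affinity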
GPR151 activ: human GPR151 activation; Q8TDV0; PathHunter beta-arrestin GPR151 cells, luminescence; activation, % at 11.2 µM; hit rate 1% among 650,000; in the data active = activation above about 4.9%
Target sequence (Q8TDV0 whole entry, looked up): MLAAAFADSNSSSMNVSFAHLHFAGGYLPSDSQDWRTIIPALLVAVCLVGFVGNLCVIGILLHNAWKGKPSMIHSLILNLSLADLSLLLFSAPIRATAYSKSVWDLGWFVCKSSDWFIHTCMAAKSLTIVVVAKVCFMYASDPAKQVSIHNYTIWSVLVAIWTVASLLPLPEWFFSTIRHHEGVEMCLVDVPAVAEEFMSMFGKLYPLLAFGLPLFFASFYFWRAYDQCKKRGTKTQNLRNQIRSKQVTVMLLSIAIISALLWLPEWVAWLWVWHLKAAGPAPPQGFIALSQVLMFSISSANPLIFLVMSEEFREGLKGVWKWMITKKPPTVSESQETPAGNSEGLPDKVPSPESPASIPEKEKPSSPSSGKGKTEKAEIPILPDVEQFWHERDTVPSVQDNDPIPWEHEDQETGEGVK
A number is an active result. A selection: hits, their analogues and other compounds. The true share with any hit is near 3.5%.

Results for O=C(NC1CC1)c1ccc(-c2nc(NCCc3ccc(O)cc3)c3ncn(-c4ccsc4)c3n2)cc1 ?
TEAD-YAP block: 58.5; MITF primary: inactive; FBW7 act: inactive; GPR151 activ: inactive

What do the screens show for `COc1ccc(Cl)cc1NC(=O)Nc1nnc(N2C(C)CCCC2C)s1` (stereo unspecified)?
TEAD-YAP block: inactive; MITF primary: inactive; FBW7 act: inactive; GPR151 activ: inactive

What do the screens show for `COc1cc(C(=O)Nc2ncc(Cc3ccc(Cl)cc3)s2)cc(OC)c1OC`?
TEAD-YAP block: 58.5; MITF primary: inactive; FBW7 act: inactive; GPR151 activ: inactive

How did NC(=O)C1CCN(c2csc3ccccc3c2=O)CC1 do in these assays?
TEAD-YAP block: inactive; MITF primary: inactive; FBW7 act: inactive; GPR151 activ: inactive

What do the screens show for `Cc1cc(C)nc(SCC(=O)OC2CC(C)CCC2C(C)C)n1` (stereo unspecified)?
TEAD-YAP block: inactive; MITF primary: inactive; FBW7 act: inactive; GPR151 activ: inactive

What do the screens show for `CCOc1ccccc1/C=N/c1sc2c(c1C(N)=O)CCCC2`?
TEAD-YAP block: inactive; MITF primary: inactive; FBW7 act: inactive; GPR151 activ: inactive

Results for O=C(NCC1CCCN(Cc2cccn2-c2cccnc2)C1)c1n[nH]c2ccccc12 (stereo unspecified) ?
TEAD-YAP block: inactive; MITF primary: inactive; FBW7 act: inactive; GPR151 activ: inactive

What do the screens show for `CCOc1ccc(C(=O)c2cc([N+](=O)[O-])ccc2N2CCOCC2)cc1`?
TEAD-YAP block: 60; MITF primary: inactive; FBW7 act: inactive; GPR151 activ: inactive

How did COc1ccc(C2C(C(=O)N3CCN(c4ccccc4OC)CC3)c3ccccc3C(=O)N2c2ccc(OC)cc2)cc1 (stereo unspecified) do in these assays?
TEAD-YAP block: 34.4; MITF primary: inactive; FBW7 act: inactive; GPR151 activ: inactive

Results for CCN1CCN(CCCN2C(=S)N(c3ccc(Cl)cc3)C(=O)C2CC(=O)Nc2ccc(OC)cc2)CC1 (stereo unspecified) ?
TEAD-YAP block: inactive; MITF primary: inactive; FBW7 act: inactive; GPR151 activ: inactive

How did CCCC(=O)N1CCN(CCN=CC2=C(O)CC(c3ccccc3)CC2=O)CC1 (stereo unspecified) do in these assays?
TEAD-YAP block: inactive; MITF primary: inactive; FBW7 act: inactive; GPR151 activ: inactive

What do the screens show for `COc1ccccc1N1CCN(C(=O)CN2CC=C[C@@H]2C(=O)NCCc2ccccc2)CC1`?
TEAD-YAP block: 42; MITF primary: inactive; FBW7 act: inactive; GPR151 activ: inactive

How did COC(=O)c1ccc(Nc2cc(C)nc3cc(Cl)ccc23)cc1 do in these assays?
TEAD-YAP block: 49; MITF primary: inactive; FBW7 act: inactive; GPR151 activ: inactive

What do the screens show for `COc1cccc(-c2nnc3n2N=C(c2ccc(Br)cc2)CS3)c1`?
TEAD-YAP block: inactive; MITF primary: inactive; FBW7 act: inactive; GPR151 activ: inactive

How did NNC(=O)C1c2ccccc2Sc2ccccc21 do in these assays?
TEAD-YAP block: inactive; MITF primary: inactive; FBW7 act: inactive; GPR151 activ: inactive

How did N/C(=N\OC(=O)c1cccc2ccccc12)c1ccc(Cl)cc1 do in these assays?
TEAD-YAP block: inactive; MITF primary: inactive; FBW7 act: 2.1; GPR151 activ: inactive

What do the screens show for `c1ccc2c(c1)CCN(c1nc(NCCN3CCOCC3)c3ncn(-c4ccsc4)c3n1)C2`?
TEAD-YAP block: inactive; MITF primary: inactive; FBW7 act: inactive; GPR151 activ: inactive

How did Nc1cc(S(=O)(=O)O)c(O)c2c1C(=O)c1c(O)c(S(=O)(=O)O)cc(N)c1C2=O do in these assays?
TEAD-YAP block: inactive; MITF primary: 61; FBW7 act: inactive; GPR151 activ: inactive

What do the screens show for `N/C(=N\N=C\c1cccc([N+](=O)[O-])c1)c1ccccn1`?
TEAD-YAP block: 43; MITF primary: inactive; FBW7 act: inactive; GPR151 activ: inactive

How did CCc1nc2nc(C)cc(N3CCN(c4ccccc4OC)CC3)n2n1 do in these assays?
TEAD-YAP block: 34; MITF primary: inactive; FBW7 act: inactive; GPR151 activ: inactive

How did COc1cccc(C(=O)NCC(c2cccn2C)N2CCOCC2)c1 (stereo unspecified) do in these assays?
TEAD-YAP block: inactive; MITF primary: inactive; FBW7 act: inactive; GPR151 activ: inactive

Results for COc1ccc(C(=O)NCc2ccc(Cl)cc2)cc1[N+](=O)[O-] ?
TEAD-YAP block: inactive; MITF primary: inactive; FBW7 act: inactive; GPR151 activ: inactive

Results for Nc1cc(Nc2nccc3ccccc23)ncn1 ?
TEAD-YAP block: inactive; MITF primary: inactive; FBW7 act: inactive; GPR151 activ: inactive

What do the screens show for `Cc1nnnn1/C(=C\c1ccccc1)C(=O)N[C@H](c1nc2ccccc2[nH]1)C(C)C`?
TEAD-YAP block: 48.7; MITF primary: inactive; FBW7 act: inactive; GPR151 activ: inactive

What do the screens show for `CC1C(=O)NN=C1C(=O)N/N=C\c1cccnc1` (stereo unspecified)?
TEAD-YAP block: 35; MITF primary: inactive; FBW7 act: inactive; GPR151 activ: inactive

How did COc1ccccc1NC(=O)C1C(=O)CN(c2ccccc2)C1=O (stereo unspecified) do in these assays?
TEAD-YAP block: inactive; MITF primary: inactive; FBW7 act: inactive; GPR151 activ: inactive

What do the screens show for `O=C(c1ccc2c(=O)n(Cc3ccc4c(c3)OCO4)c(=S)[nH]c2c1)N1CC=C(c2ccccc2)CC1`?
TEAD-YAP block: inactive; MITF primary: inactive; FBW7 act: inactive; GPR151 activ: inactive

What do the screens show for `O=C1CCCN1CCCNc1nc(-c2ccc(N3CCOCC3)nc2)nc2c1ncn2CCN1CCCC1=O`?
TEAD-YAP block: inactive; MITF primary: inactive; FBW7 act: inactive; GPR151 activ: inactive

What do the screens show for `Cc1ccc2cc3c(nc2c1C)OC(C)C(=O)N(Cc1ccco1)C3` (stereo unspecified)?
TEAD-YAP block: 56; MITF primary: inactive; FBW7 act: inactive; GPR151 activ: inactive

Results for O=C1NC(=Nc2ccc(F)cc2)S/C1=C/c1ccccc1 ?
TEAD-YAP block: inactive; MITF primary: inactive; FBW7 act: inactive; GPR151 activ: inactive

How did O=C1N=C(N2CCOCC2)S/C1=C/c1ccc(O)cc1 do in these assays?
TEAD-YAP block: 47.0; MITF primary: inactive; FBW7 act: inactive; GPR151 activ: inactive

How did CCCC(=O)NC(c1cccc(F)c1)c1ccc2cccnc2c1O (stereo unspecified) do in these assays?
TEAD-YAP block: 50; MITF primary: inactive; FBW7 act: inactive; GPR151 activ: inactive

How did Nc1cc(N=Cc2c(O)[nH]c(=S)[nH]c2=O)ccc1O do in these assays?
TEAD-YAP block: inactive; MITF primary: 92; FBW7 act: inactive; GPR151 activ: inactive

How did CC(=O)c1ccc(OCCCN2CCN(C)CC2)cc1 do in these assays?
TEAD-YAP block: inactive; MITF primary: inactive; FBW7 act: inactive; GPR151 activ: inactive

Results for O=C(Cn1nnc(-c2ccc([N+](=O)[O-])cc2)n1)Nc1cccc([N+](=O)[O-])c1 ?
TEAD-YAP block: inactive; MITF primary: inactive; FBW7 act: inactive; GPR151 activ: inactive

What do the screens show for `CO[C@H](C(=O)[C@@H](O)[C@@H](C)O)[C@@H]1Cc2cc3cc(O[C@H]4C[C@@H](O[C@H]5C[C@@H](O)[C@H](O)[C@@H](C)O5)[C@H](O)[C@@H](C)O4)c(C)c(O)c3c(O)c2C(=O)[C@H]1O[C@H]1C[C@@H](O[C@H]2C[C@@H](O[C@H]3C[C@](C)(O)[C@H](O)[C@@H](C)O3)[C@@H](O)[C@@H](C)O2)[C@H](O)[C@@H](C)O1`?
TEAD-YAP block: 92.2; MITF primary: inactive; FBW7 act: inactive; GPR151 activ: inactive

Results for CC(C)(C)c1ccc(-c2nc3ccccc3c(=O)o2)cc1 ?
TEAD-YAP block: 53.3; MITF primary: inactive; FBW7 act: inactive; GPR151 activ: inactive

What do the screens show for `CSC(Nc1ccc(Br)cc1)=C(C#N)C#N`?
TEAD-YAP block: 38.1; MITF primary: inactive; FBW7 act: inactive; GPR151 activ: inactive

How did O=C1C(=O)c2cc([N+](=O)[O-])ccc2-c2ccc([N+](=O)[O-])cc21 do in these assays?
TEAD-YAP block: 53.5; MITF primary: inactive; FBW7 act: inactive; GPR151 activ: inactive

How did CCc1ccccc1NC(=O)CN(C)C(=O)CCl do in these assays?
TEAD-YAP block: 79; MITF primary: inactive; FBW7 act: inactive; GPR151 activ: inactive
